Measured values published in PubChem BioAssay (NCATS).
Records with an inconclusive call do not appear. Entries that show only a call come without a potency. Values without a mark were called inactive. Activity calls are given as the source filed them. The call rests on the fitted dose curve; in most records, active means well fitted curve in the direction sought with a large enough effect; inconclusive means small, poorly fitted or top-dose-only effect, or another doubt; inactive means no such curve, though single readings can be large; an effect the other way counts as inactive or inconclusive.

Tests used:
[1] = target: Cellular tumor antigen p53 (Homo sapiens) (UniProt P04637); assay: Primary qHTS for small molecule compounds that upregulate eGFP-tagged delta133p53alpha (in N-terminal) cells. (AID 2060322); conditions: NCI-H358 eGFP-delta133p53alpha fluorescence, 24 h; activation: stronger effect = higher value; further: nearly all actives have a fitted effect of over 75% in size
Cellular tumor antigen p53 (Homo sapiens), sequence (P04637 whole entry, looked up): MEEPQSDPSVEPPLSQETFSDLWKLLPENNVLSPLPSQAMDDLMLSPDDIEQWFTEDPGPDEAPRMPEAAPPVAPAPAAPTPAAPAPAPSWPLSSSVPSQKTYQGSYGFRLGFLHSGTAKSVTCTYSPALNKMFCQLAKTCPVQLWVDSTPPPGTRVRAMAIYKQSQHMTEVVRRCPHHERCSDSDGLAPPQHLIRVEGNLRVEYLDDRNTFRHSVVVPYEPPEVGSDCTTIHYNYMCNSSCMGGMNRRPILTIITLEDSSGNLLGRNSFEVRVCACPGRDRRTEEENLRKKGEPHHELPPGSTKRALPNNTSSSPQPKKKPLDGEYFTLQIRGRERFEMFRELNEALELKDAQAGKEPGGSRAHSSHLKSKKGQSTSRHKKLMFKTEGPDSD
In short: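 NCI-H358 cells pre-induced 24 h with 10 ng/ml doxycycline to express N-terminal eGFP-delta133p53alpha, then dosed 24 h at 37C without doxycycline; fixed, Hoechst-stained, GFP intensity by laser scanning cytometry, normalized to DMSO (0%) and 57.5 uM 5-azacytidine (100%).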

[2] = target: Aldehyde dehydrogenase, mitochondrial (Homo sapiens) (UniProt P05091); assay: qHTS for Inhibitors of the Aldehyde Dehydrogenase Family (ALDH2) Primary screen (AID 2061308); conditions: ALDH2 enzyme inhibition qHTS, 1536-well; series mostly up to 56 µM; further: nearly all actives have a fitted effect of over 55% in size
[3] = target: Retinaldehyde dehydrogenase 3 (Homo sapiens) (UniProt P47895); assay: qHTS for Inhibitors of the Aldehyde Dehydrogenase Family (ALDH1A3) Primary screen (AID 2061315); conditions: ALDH inhibition qHTS; series mostly up to 56 µM; further: potency means the concentration at half of the fitted maximal effect

| Structure (SMILES) | activation [1] [%] | activity change, negative = inhibition [2] | activity change, negative = inhibition [3] | Potency [2] | Potency [3] |
| --- | --- | --- | --- | --- | --- |
| C[C@@H]1O[C@@H](O[C@H]2[C@H](O)[C@@H](O[C@@H]3O[C@H](CO)[C@@H](O)[C@H](O[C@@H]4O[C@H](CO)[C@@H](O)[C@H](O)[C@H]4O)[C@H]3O)[C@H](O[C@H]3CC[C@@]4(C)C(=CC[C@@H]5C4CC[C@@]4(C)C5C[C@@H]5OC6(CC[C@@](C)(CO[C@@H]7O[C@H](CO)[C@@H](O)[C@H](O)[C@H]7O)O6)[C@@H](C)[C@@H]54)C3)O[C@@H]2CO)[C@H](O)[C@H](O)[C@H]1O (some centres not stated) | -25.2 | 9.58% [at 11.2 µM] | 9.26% [at 11.2 µM] | – | – |
| C[C@@H]1CC[C@]2(C(=O)OC3OC(CO)C(O)C(O)C3O)CC[C@]3(C)C(=CCC4[C@@]5(C)CC[C@H](O)[C@](C)(C(=O)O)C5CC[C@]43C)C2[C@]1(C)O (some centres not stated) | -8.93 | – | – | inactive | inactive |
| CC1=CC23[C@H](C=C(C(=O)O)[C@@H]2COC(=O)[C@]3(O)CO)[C@@H]1C (some centres not stated) | -6.87 | – | – | inactive | inactive |
| CC(C)n1cnc2c(-c3cnc(N)nc3)nc(N3CCOCC3)nc21 | 15.7 | – | – | inactive | inactive |
| CC1=CCC(C(C)(C)O[C@@H]2O[C@H](CO[C@@H]3O[C@@H](C)[C@H](O)[C@@H](O)[C@H]3O)[C@@H](O)[C@H](O)[C@H]2O)CC1 (some centres not stated) | -6.11 | – | – | inactive | inactive |
| C=C(C)C(=O)O[C@H]1C[C@@](C)(OC(C)=O)[C@@]2(O)CC[C@@](C)(O)[C@H](OC(C)=O)[C@@]23OC(=O)C(COC)=C13 | -9.16 | – | – | inactive | inactive |
| C/C(=C\CCC(C)(C)O)CCO[C@@H]1O[C@H](CO[C@@H]2O[C@@H](C)[C@H](O)[C@@H](O)[C@H]2O)[C@@H](O)[C@H](O)[C@H]1O | 0 | – | – | inactive | inactive |
| C=C1C(=O)O[C@H](CCC)[C@H]1C(=O)O | -1.67 | – | – | inactive | inactive |
| CC(C)(O)c1ccc2c(c1)C(=O)C[C@H]1[C@](C)(C(=O)O)CCC[C@]21C | -1.53 | – | – | inactive | inactive |
| CC(C)CCC1(O)C(=O)C(C)(C)C(O[C@@H]2O[C@H](CO)[C@@H](O)[C@H](O)[C@H]2O)C(C)(C)C1O (some centres not stated) | 12.5 | – | – | inactive | inactive |
| C=C(C(=O)O)C1CCC2(C)CCC(O)C(C)(O)C2C1 (configuration not stated) | 8.04 | – | – | inactive | inactive |
| C=CC(C)(C)O[C@@H]1O[C@H](CO[C@@H]2OC[C@](O)(CO)[C@H]2O)[C@@H](O)[C@H](O)[C@H]1O | -18.3 | – | – | inactive | inactive |
| C=CC1(C)CC2CCC3C(C)(C(=O)O)CCCC3(C)C2=CC1=O (configuration not stated) | -16 | – | – | inactive | inactive |
| CC1(C)CC[C@]2(C(=O)O)CC[C@]3(C)C(=CCC4[C@@]5(C)CC[C@H](O[C@@H]6O[C@H](C(=O)O)[C@@H](O)[C@H](O)[C@H]6O)C(C)(CO)C5CC[C@]43C)C2C1 (some centres not stated) | 12.2 | – | – | inactive | inactive |
| CC(CC12CCCN1C(=O)C1CCCN1C2=O)OC(N)=O (configuration not stated) | -18.3 | – | – | inactive | inactive |
| CC(C)(O)[C@@H]1CC[C@]2(CO)[C@@H](O)CC[C@](C)(O)[C@H]2[C@@H]1O[C@@H]1O[C@H](CO)[C@@H](O)[C@H](O)[C@H]1O | 1.53 | – | – | inactive | inactive |
| Fc1ccccc1-c1nc2ccn(Cc3ccc(-c4ccc(C(F)(F)F)cc4C(F)(F)F)nn3)cc-2n1 | 17 | – | – | inactive | inactive |
| CCN(CC)CCCCCCNc1cc(OC)cc2c(C)ccnc12 | -2.86 | – | – | inactive | 2.51 µM (active) |
| C=C(C)C(C)C1OC23CC4(CO2)C(CCC2C5(C)CCC(OC6OCC(O)C(OC7OC(CO)C(O)C(OC8OCC(O)C(O)C8O)C7O)C6OC6OC(CO)C(O)C6O)C(C)(C)C5CCC24C)C3C(C)(O)C1OC(C)=O (configuration not stated) | -19.8 | – | – | inactive | inactive |
| C[C@@H]1O[C@@H](O[C@H]2CC[C@@]3(C)C(CC[C@]4(C)C3CC=C3[C@@H]5CC(C)(C)CC[C@]5(C(=O)O[C@@H]5O[C@H](CO)[C@@H](O)[C@H](O)[C@H]5O)CC[C@]34C)[C@]2(C)CO)[C@H](O)[C@H](O[C@@H]2O[C@H](CO)[C@@H](O)[C@H](O)[C@H]2O)[C@H]1O (some centres not stated) | -6.11 | – | – | inactive | inactive |
| O=S(=O)(NCc1ccccn1)c1ccc(Br)c2ccccc12 | 0.333 | – | – | inactive | inactive |
| CSCC1OC(n2cnc3c(=O)[nH]cnc32)C(O)C1O (configuration not stated) | -8.4 | – | – | inactive | inactive |
| C=C1C(OC(C)=O)C(=O)C2C(C)(C)C(O)CCC2(C)C1CC(OC(C)=O)/C(C)=C/COC(C)=O (configuration not stated) | -14.5 | – | – | inactive | inactive |
| CC(=O)[C@H]1CC[C@H]2[C@@H]3CC=C4C[C@@H](OS(=O)(=O)O)CC[C@]4(C)[C@H]3CC[C@]12C | -4.33 | – | – | inactive | inactive |
